Shown are actives, neighbours in structure and some others; about 19% of the full set was active somewhere.
HT1080NT lethal = kills 2HG-producing HT-1080-NT fibrosarcoma cells | HT-1080-NT fibrosarcoma viability, CellTiter-Glo ATP luminescence, 48 h | Potency, µM (highest dose often 46.1 µM), most hits filed as cytotoxic | hit rate 1.6% among 360,000 | AID 686970;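 further: NT is the 2HG producing partner of a matched IDH1 knockdown line; nearly all actives have a fitted effect of over 55% in size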
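HT-1080-NT fibrosarcoma cells (2HG-overproducing), 750 cells/well in RPMI with 5% FBS, dosed after 2 h and incubated 48 h at 37C. CellTiter-Glo luminescence normalized to DMSO and no-cell wells; concentration-response curves fitted and classed.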
TDP1 cell CPT = growth inhibition of DT40 Tdp1-/-;hTDP1 cells with camptothecin (screen for TDP1 inhibitors) | Potency, µM (titrated, usually from 46.2 µM), hits mostly inhibitors | chicken DT40 Tdp1-/-;hTDP1 cells + 20 nM CPT, ATP luminescence, 48 h | hit rate 12% among 420,000 | AID 686979; further: nearly all actives have a fitted effect of over 55% in size
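Cell growth measured by CellTiter-Glo luminescence after a minimum 48 h, 37 C compound exposure with 20 nM CPT in Tdp1-knockout DT40 cells stably expressing hTDP1, seeded 400/well; qHTS titration format.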
IL1B secr inh = blocks inflammasome-driven IL-1 beta release. activity change, % at 57.5 µM. THP-1 LPS/ATP IL-1B secretion, AlphaLISA, 16 h; hits give low values. hit rate 4.7% among 360,000; in the data active means activity change below about -50%; inconclusive means mostly about -30% to -49%
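Secreted IL-1B measured by AlphaLISA bead assay after 16 h compound exposure of THP-1 cells; compounds (final up to 57.5 uM) added 1 h before LPS (250 ng/mL) and ATP (1.25 mM) stimulation; lower signal means less secretion.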
HT1080 IDH1KD tx = toxicity to HT-1080 IDH1 knockdown cells (counter line); HT-1080 IDH1 knockdown viability, ATP luminescence, 48 h; Potency, µM (titrated, usually from 46.1 µM), usual class: cytotoxic; hit rate 2% among 360,000
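Knockdown cells (IDH1KD HT-1080) received compounds 2 h after plating at 750 cells/well and were kept 48 h at 37 °C in 5% FBS RPMI. A CellTiter-Glo luminescence read gave % activity for curve fitting.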
TDP1 cell noCPT = qHTS for Inhibitors of human tyrosyl-DNA phosphodiesterase 1 (TDP1): qHTS in cells in absence of CPT; DT40 Tdp1-/- hTDP1 cells, no CPT, ATP luminescence, 48 h; Potency, µM (doses to about 46.2 µM), most hits filed as inhibitors; hit rate 15% among 420,000; AID 686978, 2013; further: nearly all actives have a fitted effect of over 55% in size
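No-CPT arm: Tdp1-/-;hTDP1 DT40 cells (400/well) plus compounds, incubated ≥48 hr at 37 °C. Readout CellTiter-Glo luminescence.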
Each line names hits and unclear results; the compound was inactive in the other large screens; ! = not active in a repeat. Unless noted, the call rests on the fitted dose curve; in most records, active means well fitted curve in the direction sought with a large enough effect; inconclusive means small, poorly fitted or top-dose-only effect, or another doubt; inactive means no such curve, though single readings can be large; an effect the other way counts as inactive or inconclusive.

COc1cc(NC(=O)c2ccc(C)cc2)c(OC)cc1NC(=O)CN1CCCCC1	HT1080NT lethal inconclusive, TDP1 cell CPT 21µM, IL1B secr inh inconclusive, HT1080 IDH1KD tx inconclusive, TDP1 cell noCPT 29µM
CC(=O)c1cccc(NC(=O)c2ccc(NC(=O)CC3SC(N4CCCCC4)=NC3=O)cc2)c1 (centres undefined)	none
CCCn1c(=O)c2c(nc3n2CCCN3CCc2ccccc2)n(C)c1=O	TDP1 cell CPT inconclusive, TDP1 cell noCPT inconclusive
COc1ccc(N=Cc2sc(O)c3ccccc23)cc1	TDP1 cell CPT inconclusive, IL1B secr inh -83, TDP1 cell noCPT inconclusive
O=C(c1cc(-c2ccncc2)nc2ccccc12)N1CCCC(C(F)(F)F)C1 (centres undefined)	TDP1 cell CPT inconclusive, TDP1 cell noCPT 18µM
CCCCn1c(N)c(N(C)C(=O)C2CC(=O)N(Cc3ccco3)C2)c(=O)[nH]c1=O (centres undefined)	none
CC(=O)Nc1ccc(C(C#N)=Cc2ccc(N(C)CCC#N)cc2)cc1	TDP1 cell CPT inconclusive, TDP1 cell noCPT 14.6µM
CCCN(CCC)Cc1cc(=O)oc2cc(C)cc(C)c12	TDP1 cell CPT inconclusive, TDP1 cell noCPT inconclusive
Cc1c(NS(=O)(=O)c2cc(C(=O)OCC(=O)N3CCC(C)CC3)ccc2Cl)c(=O)n(-c2ccccc2)n1C	none
CSc1ccc(S(=O)(=O)NCC(=O)OCC(=O)NCc2cccs2)cc1[N+](=O)[O-]	IL1B secr inh -66
COC(=O)[C@H](CO)N1C(=O)[C@@H]2[C@H](C1=O)C1C=C[C@H]2C1	none
CN(NS(=O)(=O)c1ccc(Cl)cc1)c1nc(C(F)(F)F)nc2ccccc12	none
Cc1ccc(CSc2nnc3[nH]c(=O)cc(C)n23)cc1	none (no result: HT1080NT lethal, IL1B secr inh, HT1080 IDH1KD tx)
Cc1ccc(NC(=O)C(NC2CCCC2)c2ccccc2)cc1Cl (centres undefined)	TDP1 cell CPT inconclusive, IL1B secr inh inconclusive, TDP1 cell noCPT 16µM
COc1ccccc1NC(=O)c1ccc(-c2ccc(Br)cc2)o1	HT1080NT lethal inconclusive, TDP1 cell CPT 7.3µM, HT1080 IDH1KD tx 18µM, TDP1 cell noCPT 5.8µM
CC(Oc1ccc(-c2ccccc2)c(F)c1)c1ccn(S(=O)(=O)c2ccc(Cl)cc2)n1 (centres undefined)	TDP1 cell CPT 14.6µM, TDP1 cell noCPT inconclusive
O=C(O)c1ccccc1C(=O)Nc1ccc(Nc2ccc([N+](=O)[O-])cc2[N+](=O)[O-])cc1	none
Cc1ccc(CCNC(=O)c2cnc3c(-c4ccc(F)cc4)c(C)nn3c2C)cc1	none (no result: HT1080NT lethal, IL1B secr inh, HT1080 IDH1KD tx)
O=C(NCC1CCCO1)C(c1cccs1)N(Cc1cccs1)C(=O)c1ccc(-c2ccccc2)[nH]1 (centres undefined)	TDP1 cell CPT 13µM, IL1B secr inh inconclusive, HT1080 IDH1KD tx inconclusive, TDP1 cell noCPT inconclusive
CCOC(=O)c1c(NC(=O)CSc2cn(CCNC(=O)c3ccccc3OC)c3ccccc23)sc2c1CCCC2	TDP1 cell CPT inconclusive, TDP1 cell noCPT 23µM (no result: HT1080NT lethal, IL1B secr inh, HT1080 IDH1KD tx)
O=C(CSC1=NCCS1)Nc1cccc(F)c1	none
Cc1ccc(-c2nc(N/N=C/c3ccncc3)c3ccccc3n2)cc1	HT1080NT lethal 11.2µM, TDP1 cell CPT 20.6µM, HT1080 IDH1KD tx 10µM, TDP1 cell noCPT 18.4µM
CC(C)n1c(=O)c2ccccc2n1Cc1cn(Cc2cccnc2)nn1	none
COc1ccc(Br)cc1CN(C)C(=O)c1ccccc1SCC(=O)N1CCCC1	TDP1 cell CPT inconclusive, IL1B secr inh -53, TDP1 cell noCPT inconclusive
O=[N+]([O-])c1ccccc1S(=O)(=O)Nc1ccc(S(=O)(=O)N2CCCC2)cc1	none
COc1ccc2c(c1)c(=O)oc1cc(OCC(=O)N3CCC(C)CC3)ccc12	HT1080NT lethal inconclusive, TDP1 cell CPT inconclusive, HT1080 IDH1KD tx inconclusive, TDP1 cell noCPT 21µM
COC(=O)C(C)(C)ONC(=O)Nc1ccc(Br)cc1	TDP1 cell CPT 23µM
CCOC(=O)c1ccc(NC2=CC(=O)CC(c3ccco3)C2)cc1 (centres undefined)	TDP1 cell noCPT inconclusive
COc1ccc2ccccc2c1C(=O)/C=C\c1ccoc1	TDP1 cell CPT inconclusive, IL1B secr inh -56, TDP1 cell noCPT inconclusive
COc1ccc(-n2c(C)c(C(C)=O)c(C(C)=O)c2C)cc1OC	none
COc1ccc2c(c1)CC/C(=C/c1ccncc1)C2=O	TDP1 cell CPT 16µM, IL1B secr inh -105, TDP1 cell noCPT 16µM
C=C(C)Cn1c(SCC(=O)c2ccc(OC)cc2)nc2sc3c(c2c1=O)CCCC3	TDP1 cell CPT 10µM, TDP1 cell noCPT 12µM (no result: HT1080NT lethal, IL1B secr inh, HT1080 IDH1KD tx)
Cc1ccccc1N1CCN(C2=NC(=O)/C(=C\c3cccs3)S2)CC1	HT1080NT lethal inconclusive, TDP1 cell CPT inconclusive, HT1080 IDH1KD tx inconclusive, TDP1 cell noCPT inconclusive
CC(C)(C)[C@H]1C=C(C(=O)N2CCN(Cc3ccc4c(c3)OCO4)CC2)O[C@@H](OCc2ccc(CO)cc2)C1	TDP1 cell CPT 20.6µM, IL1B secr inh -61.3, TDP1 cell noCPT 18.4µM
Cc1ccc(NC(=O)c2cccs2)cc1NC(=O)c1cccc(F)c1	TDP1 cell noCPT inconclusive
C[C@H](CO)N1C[C@H](C)[C@H](CN(C)S(=O)(=O)c2ccc(C#N)cc2)OCc2cnnn2CCCC1=O	none
CC(C)Oc1ccc(CNC(=O)c2cnc3sc(N4CCCC4)nn3c2=O)cc1	none (no result: HT1080NT lethal, IL1B secr inh, HT1080 IDH1KD tx)
CCCNC(=O)C1(C)CCCN(C(=O)COc2ccc(C(C)(C)C)cc2)C1 (centres undefined)	TDP1 cell CPT 29.1µM, HT1080 IDH1KD tx inconclusive, TDP1 cell noCPT 16.4µM
COC(=O)c1ccccc1NC(=O)C(C)Oc1ccccc1 (centres undefined)	TDP1 cell CPT 7.3µM, TDP1 cell noCPT 5.8µM
Cc1ccc(C)c(Cn2c(=O)n(Cc3ccccc3)c(=O)c3sc4ccccc4c32)c1	none (no result: HT1080NT lethal, IL1B secr inh, HT1080 IDH1KD tx)
Cc1ccc(CN(C)C(=O)CN2C(=O)NC(c3ccccc3)(c3ccccc3)C2=O)c(C)c1	TDP1 cell CPT inconclusive, IL1B secr inh -63, TDP1 cell noCPT 16µM
N#C/C(=C/c1ccc(N2CCCCCC2)o1)c1ccc(Cl)cc1	HT1080NT lethal 5.6µM, TDP1 cell CPT 15µM, IL1B secr inh -102, HT1080 IDH1KD tx 2.2µM, TDP1 cell noCPT 18µM
O=C(NCc1nnc2n1CCN(Cc1ccc(C(F)(F)F)cc1)CC2)c1ccccn1	none (no result: HT1080NT lethal, IL1B secr inh, HT1080 IDH1KD tx)
COc1cccc(C2CC(c3cccc(NS(C)(=O)=O)c3)=NN2C(=O)c2ccccc2)c1OC (centres undefined)	TDP1 cell CPT 23µM, TDP1 cell noCPT 21µM
COc1ccc(N(C(=O)c2snc(C(N)=O)c2N)C(C(=O)NC2CCCC2)c2ccco2)c(OC)c1 (centres undefined)	TDP1 cell CPT inconclusive, IL1B secr inh -70.0, HT1080 IDH1KD tx inconclusive, TDP1 cell noCPT 23.1µM

Screening results from PubChem.
